Results published in PubChem BioAssay (NCATS).
The list shows a part of the results. Where a call stands in place of a potency, no number is given. Records with an inconclusive call do not appear. Calls of active or inactive are those of the source. Calls come from the whole dose curve; as a rule, active = well fitted inhibition curve with a large enough effect; inconclusive = small, poorly fitted or top-dose-only effect; inactive = flat fitted curve, though single readings scatter.

Biological target: Luciferin 4-monooxygenase (Photinus pyralis) (UniProt P08659)
Experiment: qHTS screen for small molecules that inhibit ELG1-dependent DNA repair: Hit Confirmation in Biochemical Luciferin Assay (AID 624253)
Settings: purified firefly luciferase, luminescence counter-screen; series mostly up to 57.5 µM
Description: Cancer cells divide rapidly compared to normal cells in the body. During cell division, cancer cells need to duplicate their genome by DNA replication. The failure of genome duplication leads to cancer cells' death. Therefore, inhibitors of DNA replication could specifically kill cancer cells. Based on this concept, many chemotherapeutic agents were developed and have been used to treat cancer patients. However, there are a limited number of agents available in the clinical setting, and some of those that do exist have low efficacy and severe side effects. Therefore, if we can find the compounds that effectively block DNA replication either by directly damaging DNA or by inhibiting other cellular mechanisms, the options for cancer treatment will be broadened. With this in mind, we developed a quantitative high-throughput ELG1-luciferase reporter gene assay. Small molecules that specifically block ELG1 function in response to DNA damage can be identified by monitoring the suppression of luciferase activity. Since ELG1 defines a pathway for repairing DNA damage, agents blocking ELG1 function can be used to sensitize cancer cells to chemotherapeutic agents whose mechanism of action involves the induction of DNA damage. NIH Molecular Libraries Probe Production Network [MLPCN] NIH Chemical Genomics Center [NCGC] MLPCN Grant: R03 MH092164 Assay Provider: Kyungjae Myung, NHGRI, NIH
3 uL of substrate reagent will be pipetted into each well in 1536-well white, solid-bottom plates using a FRD dispenser, followed by addition of 23 nL of DMSO or compounds by pintool. After compound addition, 1 µL of luciferase will be added into the wells. The plates will be read in a ViewLux CCD-based plate reader.
Potency is the fitted concentration of half-maximal effect.

Compound | Potency
CC(=O)N1CCc2cc(Br)cc(S(=O)(=O)CCC(=O)Nc3c(C)n(C)n(-c4ccccc4)c3=O)c21 | inactive
Cc1ccccc1NC(=O)CSc1nc2ccc(Nc3nc(N4CCOCC4)nc(N4CCOCC4)n3)cc2s1 | inactive
Cc1ccc(Nc2nc(N3CCOCC3)nc(N3CCOCC3)n2)cc1Cl | inactive
COc1ccc(NC(=O)C2CCC(CNc3c(N4CCCCC4)c(=O)c3=O)CC2)c(OC)c1 (stereo not given) | inactive
O=C(Nn1c(SCc2ccc([N+](=O)[O-])cc2)nc2ccccc2c1=O)c1ccc(F)cc1 | 16.4 µM (active)
COc1ccc(CSc2nc(N3CCOCC3)c3c(c2C#N)CC(C)(C)OC3)cc1 | inactive
CS(=O)c1ccc(/C=C2\C=Cc3ccccc32)cc1 (stereo not given) | 1.03 µM (active)
COc1ccc(NC(=O)c2sc3nc(C)nc(N4CCN(c5ccccn5)CC4)c3c2C)c(OC)c1 | inactive
O=C(C1CCCN(S(=O)(=O)c2ccccc2)C1)N1CCN(c2ccc(F)cc2)CC1 (stereo not given) | inactive
COc1ccc(NC(C)=O)cc1NC(=O)CN1CCN(C2c3ccccc3-c3ccccc32)CC1 | inactive
